Env fusion inh: blocks HIV Env-driven cell-cell fusion; HeLa-JRFL Env/CEM21 cell fusion, luciferase; inhibition, % at 12.3 µM; 360,000 tested, 1.1% active;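 active = mean replicate inhibition score of at least 50 and every replicate individually at or above 50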;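 note: 0% = plate neutral controls and 100% = maraviroc near 300 nM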
C2C12 statin: suppression of simvastatin myotoxicity | AID 602340 | rescue of ATP level, % at 7.49 µM | 330,000 tested, 0.78% active | C2C12 myotubes + simvastatin, ATP luminescence, 48 h; scaled: DMSO 0, geranylgeraniol control 100;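 active = mean ATP rescue above about 67%, or every replicate alone reaching that limit, limit read from the data, passing the limit was not always enough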;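 note: myotubes were challenged with 10 µM simvastatin during compound exposure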
PAX8 inh HTS: PAX8 transcriptional activity inhibition. RMG-I TPO-luciferase reporter, SteadyGlo, 24 h. inhibition, % at 12.6 µM. 360,000 tested, 1.2% active;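 active = mean replicate inhibition at least 60% with every replicate also reaching 60%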;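 note: luciferase light reporting Pax8 driven TPO promoter activity; plate controls were median of neutral control wells for no effect and mitoxantrone controls for full effect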
GSIS activator: primary screen for activators of insulin secretion dependent on glucose, INS-1E cells, GLuc reporter luminescence | AID 743287 | 370,000 tested, 0.61% active | activation, % at 16.6 µM | INS-1E GLuc reporter insulin secretion, 2-3 h;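 active = lowest replicate activation of at least 40%, so every replicate reaches that level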;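 note: 0% = median of neutral control wells and 100% = median of IBMX positive control wells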
miR122 inh: inhibitors of miR-122 in Huh7 cells | 340,000 tested, 0.3% active | activation (reporter increase), % at 12.5 µM | AID 602342 | Huh7 miR-122 Renilla luciferase sensor, 48 h; neutral wells = 0, positive control = 100;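 active = mean replicate activation score at least 90 and every replicate individually at or above 90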;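 note: higher luciferase means less miR-122 activity so hits act as miR-122 inhibitors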
EWS-Fli block: EWS/Fli transcriptional activity inhibition | 350,000 tested, 0.67% active | AID 651661 | inhibition, % at 12.6 µM | A673 NR0B1-luciferase reporter, viability-normalised;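 active = mean inhibition of at least 50% after viability correction, with every replicate also passing that limit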;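 note: firefly luciferase signal divided by Alamar Blue viability fluorescence both relative to DMSO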
Starred values were filed as active, the others as inactive; [ ] = another dose, or the depositor's remark. In the library only some 3.1% were active in any assay of this set; here they are far more common.

Screening CCOC(=O)c1ccccc1NS(=O)(=O)c1ccc(OCC)cc1 returned Env fusion inh 63*, GSIS activator -19 and miR122 inh 39.
CCc1nc(N2CCCC(C)C2)c2oc3ccccc3c2n1 (configuration not stated) was read as Env fusion inh 41 and miR122 inh 19.
For Cn1cnc2nc(Cl)nc(Cl)c21 the results were Env fusion inh 36, C2C12 statin 3, PAX8 inh HTS 80*, GSIS activator -20, miR122 inh 5 and EWS-Fli block 46.
`COc1ccc(S(=O)(=O)NCc2ccco2)c2ccccc12` gave C2C12 statin 12, GSIS activator 9, miR122 inh 96* and EWS-Fli block -4.
C[C@@H]1CN([C@@H](C)CO)C(=O)Cc2cc(NC(=O)CCCCCC(=O)Nc3ccccc3N)ccc2O[C@@H]1CN(C)Cc1ccc(Oc2ccccc2)cc1 was read as Env fusion inh 43[16.7 µM], C2C12 statin -57, PAX8 inh HTS inconclusive, GSIS activator 17, miR122 inh -11[16.7 µM] and EWS-Fli block 47.
For N#Cc1c(NC(=O)c2ccccc2)sc2c1CCCCC2 the results were C2C12 statin -23 and miR122 inh 3.
`C[C@@H]1CN([C@H](C)CO)C(=O)c2cc(NC(=O)NC3CCCCC3)ccc2O[C@H]1CN(C)S(=O)(=O)c1cccs1` gave Env fusion inh 1[16.7 µM], GSIS activator 0, miR122 inh -1[16.7 µM] and EWS-Fli block -4.
For CN(CC(=O)Nc1ccc(Cl)c(C(F)(F)F)c1)C(=O)c1ccc(S(=O)(=O)N2CCOCC2)cc1 the results were C2C12 statin -120, PAX8 inh HTS 25, GSIS activator -44, miR122 inh 7 and EWS-Fli block 55*.
Screening CO[C@@H](CN(C)S(=O)(=O)c1ccc(Cl)cc1)[C@H](C)CN([C@@H](C)CO)S(=O)(=O)c1cccc(Cl)c1 returned Env fusion inh 74*[16.7 µM], C2C12 statin -18, PAX8 inh HTS -6, GSIS activator -31 and EWS-Fli block 4.
COc1ccc(OCc2cccc(C(=O)NN)c2)cc1 was read as Env fusion inh 11, PAX8 inh HTS 46, GSIS activator 7 and miR122 inh 6.
Screening COc1ccc(NC(=O)Nc2ccc3c(c2)C(=O)N([C@@H](C)CO)C[C@@H](C)[C@H](CN(C)Cc2ccncc2)OCCCC[C@H](C)O3)cc1 returned Env fusion inh 26[16.7 µM], PAX8 inh HTS -17, GSIS activator -12, miR122 inh 2[16.7 µM] and EWS-Fli block -3.
`Cc1nc2ccccc2c2c1CC(C(C)(Cl)Br)O2` (configuration not stated) gave Env fusion inh 74*, C2C12 statin -36, PAX8 inh HTS 16, GSIS activator -47, miR122 inh -2 and EWS-Fli block 22.
For Fc1ccc(Cn2cnc3ccccc32)cc1 the results were Env fusion inh -23, PAX8 inh HTS -14, GSIS activator 10 and miR122 inh 23.
For COc1ccc2c3c([nH]c2c1)[C@@H](CO)N(C)CC31CCN(C(=O)Nc2c(C)noc2C)CC1 the results were PAX8 inh HTS -2, GSIS activator -2 and EWS-Fli block -8.
`CCCNC(=O)N1[C@@H]2c3ccc(-c4cccc(F)c4)c(=O)n3C[C@H]1[C@H](CO)[C@H]2C(=O)NC1CCC1` gave PAX8 inh HTS -21, GSIS activator 6 and EWS-Fli block -7.
CC1(C)CCN2CCC(C)(C)c3c(O)ccc1c32 was read as Env fusion inh 45, C2C12 statin -149, PAX8 inh HTS 84*, GSIS activator -56 and EWS-Fli block 33.
OC[C@@H]1[C@@H](c2ccc(C#CC3CCCC3)cc2)[C@@H]2CN(CCC(F)(F)F)CCCCN12 was read as C2C12 statin 32, PAX8 inh HTS 12, GSIS activator 46*, miR122 inh 4[16.7 µM] and EWS-Fli block 43.
`Cc1noc(C)c1S(=O)(=O)Nc1ccc2c(c1)C(=O)N([C@H](C)CO)C[C@@H](C)[C@@H](CN(C)S(C)(=O)=O)OCCCC[C@H](C)O2` gave Env fusion inh 7[16.7 µM], GSIS activator 10, miR122 inh 5[16.7 µM] and EWS-Fli block -15.
For COc1ccc(C(=O)N/N=C/c2cc(Br)ccc2O)cc1OC the results were Env fusion inh 17, PAX8 inh HTS 82*, GSIS activator -3 and EWS-Fli block 29.
COc1cc(NS(=O)(=O)c2cc(C)ccc2OC)c(OC)cc1Cl was read as C2C12 statin 15 and miR122 inh 69.
CC(=O)c1ccc(-n2c(-c3cc(-c4ccco4)[nH]n3)n[nH]c2=S)cc1 was read as C2C12 statin 84* and miR122 inh -9.
Screening COc1ccc2c3c(n(C)c2c1)[C@@H](CO)N(C(=O)NC(C)C)CC31CN(CC2CCOCC2)C1 returned GSIS activator 0 and EWS-Fli block -5.
COc1ccccc1-n1cnc2sc(C)c(C)c2c1=O was read as Env fusion inh 1, C2C12 statin 20, PAX8 inh HTS -7, GSIS activator 59*, miR122 inh -11 and EWS-Fli block 9.
Screening COc1ccc(OCC(=O)Nc2nc3ccccc3[nH]2)cc1 returned C2C12 statin 74* and miR122 inh -5.
CCCCNC(=O)C[C@H]1C[C@@]2(C(=O)OC)C(=C[C@H](C(C)(C)C)O[C@@H]2C)N(CCC2=CCCCC2)C1=O was read as Env fusion inh 72*, PAX8 inh HTS 7 and EWS-Fli block 9.
`COc1ccc(Cl)cc1NS(=O)(=O)c1cc(Br)cnc1N` gave Env fusion inh -9, C2C12 statin 6, PAX8 inh HTS -7, GSIS activator -9, miR122 inh 41 and EWS-Fli block 3.
O=C(NC(c1ccc(F)cc1)c1ccc2ccccc2n1)C1CCN(CCOc2ccc(Cl)cc2)CC1 (configuration not stated) was read as Env fusion inh 77*, C2C12 statin -18, PAX8 inh HTS 57, GSIS activator -36, miR122 inh -7 and EWS-Fli block 21.
O=c1c2ccccc2nnn1CSc1nnc(COc2ccc(Cl)cc2)n1Cc1ccco1 was read as Env fusion inh 70*, C2C12 statin -12 and miR122 inh -2.
CCCCCC(O)(c1ccc(OCC)cc1)C(CN1CCOCC1)c1ccccc1 (configuration not stated) was read as Env fusion inh 59*, C2C12 statin -9, PAX8 inh HTS 25, GSIS activator -32 and EWS-Fli block -11.
Screening Cc1ccc(S(=O)(=O)Nc2ccc3c(c2)C(=O)N([C@H](C)CO)C[C@@H](C)[C@@H](CN(C)Cc2ccc(-c4ccccc4)cc2)O3)cc1 returned Env fusion inh 60*[16.7 µM], C2C12 statin 34, PAX8 inh HTS 58, GSIS activator 4, miR122 inh -16[16.7 µM] and EWS-Fli block 36.
`COC(=O)[C@@]12C[C@@H](CC(=O)NCc3ccccc3)C(=O)N(Cc3ccco3)C1=CCC(C)(C)C2` gave Env fusion inh 0, PAX8 inh HTS -16, GSIS activator -6 and EWS-Fli block 4.

Screens deposited in PubChem BioAssay by Broad Institute.
